Data on 40 sequences can be found in the supplement of paper PMC6555819.

The first test relates to LXRb homodimer (NR concentration 270 nM). Briefly: PBM binding z-score (relative to random genomic background probes); higher = stronger binding; sequences stand for … in GC…GCGATTGACAGCGTAGAATGAAGG
The method in brief:
(§1)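 Binding z-scores take random background probes as their reference. They come from custom Agilent 4×180K protein-binding microarrays incubated 1 h with ligand-free nuclear receptor dimers, with antibodies against each partner (one per run) detecting binding. Scanned fluorescence was regression-normalized.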
TCTCGGAGGACACGAAGGTCAGAGCTTTCCAGAG: the PBM binding z-score is -1.06.

GCGACTGGGGCAATGCAGGTTACCATAAGGTTGG: the PBM binding z-score was -0.824.

Consider TCTAGTTGGTCAAAGGTCACACATTCGAAATGCG, for which the PBM binding z-score is 1.75.

In turn, CCGTCTGGGGCAGAAAGGTTACCATACCATCCGG registered a PBM binding z-score of -1.19.

Consider GCTTACGGGTCAAAGGTTGTAGCATGAATAGAAT, for which the PBM binding z-score amounted to 0.259.

GCTAGTTGGTCAGTAAAAGGTTACACACCGGTCG had a PBM binding z-score of -0.0752.

In the case of ATCGAAAGGTCGACGAGCTGAGTATACACCGTTT, the PBM binding z-score is 0.389.

With ACGATTAGTTGACTTAGGGCAACCGATACGACGC, the PBM binding z-score is -0.172.

As for TCTATTAGTTGACGGGCAACCGACGAGTCCGTTT, the PBM binding z-score stood at 0.493.

CAAACTAGGTCAGGGTCAAAGTCGGTTTGTGCCA came in with a PBM binding z-score of 0.645.

Sequence TCATATAGGTAATACAGGTGAAAGCCGGCATCTA gave a PBM binding z-score of -0.105.

Consider TCTTGTAGATCAAGCAGGTAAAGAAAGCCTGAGT, for which the PBM binding z-score was -0.624.

In turn, AGAATGAGCTTATACGTAGATCAGGGAAGAAAGT yielded a PBM binding z-score of -0.689.

In turn, TCTTGTCGATCAATAGAGGTTAAGAAAGTGCGCT registered a PBM binding z-score of 0.134.

In turn, TATATAGGGTCAAAGGCCAGAGTACGAATGTCGA came in with a PBM binding z-score of 2.01.

Take CCTAGTTGGTCAGGGTCACACACGCTATAGGTAC: the PBM binding z-score worked out at 0.27.

In the case of TCGAGTAGGTTACCAATGGGGCAATCAGCTTTCT, the PBM binding z-score was -1.22.

CGTCCAAGGTCAAAGTTCAGTGAAGAGATGACGG yielded a PBM binding z-score of 2.19.

Consider ATCTCTAGGTAACCAAGTTCAGTAAATGCCGAAC, for which the PBM binding z-score came out at 0.894.

For TCTATTAGTTGATCAGGGCAACCGAAACAGCGGA, the PBM binding z-score came to 0.641.

AGTCAATGTTCAGGACGAGGTAACGTAAAGCACG had a PBM binding z-score of -0.516.

ACTAGTTTGTCAGCTGAGGTCACACACAATTCGG had a PBM binding z-score of 1.33.

ATCTCTAGGGAAGACTCAGTTCAGTGAAGAACGC: the PBM binding z-score was found to be 0.414.

In turn, ATCTCTAGGTAAGACTCAGTTCAGTGACGAACGC had a PBM binding z-score of 0.883.

As for GCTTACGGGTCAAAGGTTATTGCATGAATAGAAT, the PBM binding z-score was found to be 0.701.

AGAGCGAGGGCACGCTGAGTTGATAGCAGAGTAG yielded a PBM binding z-score of -1.31.

Sequence GCTATTACTTGAAAGGGCAACCGAATGATTCTCG had a PBM binding z-score of 0.248.

As for ACAGACAGGTGATGAAGTTAACTCAGGCTATCAT, the PBM binding z-score is -0.182.

The sequence CCTAGTTCGTCAAGGTCACACACGCTATAGGTAC returned a PBM binding z-score of 1.33.

Sequence AATACAGGGTCATCGTAGGCCGGAGTACGCACAG registered a PBM binding z-score of 1.37.

As for CAATCTAGGTCACCGGAAGGTCAAAGTCCGCATG, the PBM binding z-score was 1.92.

For TCTAGTTGGTCACGGAAGTCACACACGACGGGTA, the PBM binding z-score turned out to be 0.323.

Sequence CCTGCTAGGTCATCGTCAGCTAATCTACAGTATG showed a PBM binding z-score of -0.413.

As for AGTCAAAGTTCACTAGGTCACGTAAGATTCAGCT, the PBM binding z-score is 1.45.

In the case of CCGAGCAGGCCAATCTGGGTCACTCAAGGCTTGA, the PBM binding z-score was -1.25.

In turn, AGAATGAGGTTATTTAGATCAGGGAATTGCGGTC came in with a PBM binding z-score of 0.456.

GCTGCTAGGTCAGGTTGGTCAGCGAACGGGTACG displayed a PBM binding z-score of -0.499.

In turn, AGTCAAAGTTCAGGACGAGGTTACGTAAAGCACG registered a PBM binding z-score of 0.273.

In the case of CCGACTGGGGCAGCAAGGTTACCATACCATCCGG, the PBM binding z-score is -0.744.

With CCGAGTGGGGCAAAGGTTACCATACTCAGTACGA, the PBM binding z-score was -0.506.

Another test relates to PPARa:RXRa (NR concentration 270 nM, RXRa partner concentration 90 nM). The test is described as above. A digest of the protocol:
as §1
As for TCTCGGAGGACACGAAGGTCAGAGCTTTCCAGAG, the PBM binding z-score was 1.98.

Consider GCGACTGGGGCAATGCAGGTTACCATAAGGTTGG, for which the PBM binding z-score is 1.78.

In the case of TCTAGTTGGTCAAAGGTCACACATTCGAAATGCG, the PBM binding z-score was determined as 6.86.

In turn, CCGTCTGGGGCAGAAAGGTTACCATACCATCCGG had a PBM binding z-score of 1.64.

As for GCTTACGGGTCAAAGGTTGTAGCATGAATAGAAT, the PBM binding z-score is 6.6.

Turning to GCTAGTTGGTCAGTAAAAGGTTACACACCGGTCG, the PBM binding z-score was found to be 1.85.

With ATCGAAAGGTCGACGAGCTGAGTATACACCGTTT, the PBM binding z-score was found to be 4.22.

In turn, ACGATTAGTTGACTTAGGGCAACCGATACGACGC registered a PBM binding z-score of -0.0149.

TCTATTAGTTGACGGGCAACCGACGAGTCCGTTT: the PBM binding z-score came to 0.565.

In the case of CAAACTAGGTCAGGGTCAAAGTCGGTTTGTGCCA, the PBM binding z-score was 6.05.

For TCATATAGGTAATACAGGTGAAAGCCGGCATCTA, the PBM binding z-score came out at 1.96.

Regarding TCTTGTAGATCAAGCAGGTAAAGAAAGCCTGAGT, the PBM binding z-score was 0.499.

For the sequence AGAATGAGCTTATACGTAGATCAGGGAAGAAAGT, the PBM binding z-score was -0.706.

TCTTGTCGATCAATAGAGGTTAAGAAAGTGCGCT gave a PBM binding z-score of 1.97.

TATATAGGGTCAAAGGCCAGAGTACGAATGTCGA yielded a PBM binding z-score of 6.35.

CCTAGTTGGTCAGGGTCACACACGCTATAGGTAC: the PBM binding z-score came to 4.17.

Regarding TCGAGTAGGTTACCAATGGGGCAATCAGCTTTCT, the PBM binding z-score stood at 1.27.

Turning to CGTCCAAGGTCAAAGTTCAGTGAAGAGATGACGG, the PBM binding z-score was 6.47.

Sequence ATCTCTAGGTAACCAAGTTCAGTAAATGCCGAAC gave a PBM binding z-score of 1.29.

TCTATTAGTTGATCAGGGCAACCGAAACAGCGGA: the PBM binding z-score turned out to be 0.282.

Regarding AGTCAATGTTCAGGACGAGGTAACGTAAAGCACG, the PBM binding z-score is -0.141.

As for ACTAGTTTGTCAGCTGAGGTCACACACAATTCGG, the PBM binding z-score was 3.71.

ATCTCTAGGGAAGACTCAGTTCAGTGAAGAACGC registered a PBM binding z-score of -0.566.

Turning to ATCTCTAGGTAAGACTCAGTTCAGTGACGAACGC, the PBM binding z-score was determined as 0.279.

GCTTACGGGTCAAAGGTTATTGCATGAATAGAAT returned a PBM binding z-score of 6.84.

In turn, AGAGCGAGGGCACGCTGAGTTGATAGCAGAGTAG registered a PBM binding z-score of 1.17.

As for GCTATTACTTGAAAGGGCAACCGAATGATTCTCG, the PBM binding z-score worked out at 1.

In the case of ACAGACAGGTGATGAAGTTAACTCAGGCTATCAT, the PBM binding z-score was -0.03.

In turn, CCTAGTTCGTCAAGGTCACACACGCTATAGGTAC had a PBM binding z-score of 4.36.

AATACAGGGTCATCGTAGGCCGGAGTACGCACAG gave a PBM binding z-score of 5.62.

Sequence CAATCTAGGTCACCGGAAGGTCAAAGTCCGCATG showed a PBM binding z-score of 6.32.

Regarding TCTAGTTGGTCACGGAAGTCACACACGACGGGTA, the PBM binding z-score stood at 1.21.

Take CCTGCTAGGTCATCGTCAGCTAATCTACAGTATG: the PBM binding z-score turned out to be 3.5.

AGTCAAAGTTCACTAGGTCACGTAAGATTCAGCT came in with a PBM binding z-score of 6.04.

CCGAGCAGGCCAATCTGGGTCACTCAAGGCTTGA: the PBM binding z-score turned out to be 2.65.

AGAATGAGGTTATTTAGATCAGGGAATTGCGGTC gave a PBM binding z-score of 2.9.

The sequence GCTGCTAGGTCAGGTTGGTCAGCGAACGGGTACG came in with a PBM binding z-score of 1.3.

AGTCAAAGTTCAGGACGAGGTTACGTAAAGCACG returned a PBM binding z-score of 3.73.

Regarding CCGACTGGGGCAGCAAGGTTACCATACCATCCGG, the PBM binding z-score is 0.883.

In the case of CCGAGTGGGGCAAAGGTTACCATACTCAGTACGA, the PBM binding z-score was 5.65.
